A short description of assay [1]: qHTS assay to identify small molecule antagonists of the sonic hedgehog signaling (Shh) pathway (AID 1259369). Note: nearly all actives have a fitted effect of over 45% in size. Note: potency is the fitted concentration of half-maximal effect. In a few lines: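 NIH/3T3-derived Gli1-Luc reporter cells plated 4 h, dosed with compound, then stimulated with conditioned medium for 24 h at 37 C. Firefly luciferase luminescence read after 30 min with detection reagent at room temperature.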
A short description of assay [2]: qHTS assay to identify small molecule agonists of the androgen receptor (AR) signaling pathway in the presence of an antagonist - cell viability counter screen (AID 1259379; active = well fitted curve in the direction sought with a large enough effect in the repeat runs; an effect the other way counts as inactive or inconclusive; note: nearly all actives have a fitted effect of over 25% in size; note: potency is the fitted concentration of half-maximal effect;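 for activity change, negative = cytotoxicity: MDA-kb2 human breast cancer cells carrying an MMTV luciferase reporter; series mostly up to about 92 µM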). The gist of the method:
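MDA-kb2 cells (MMTV-luciferase, AR/GR), 3,000/well, 5 h attachment, then 3.0 µM nilutamide (final) and compounds at 15 concentrations. Viability by CellTiter-Fluor fluorescence after 16 h at 37 °C, 0% CO2, in the reporter wells.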
In general terms: Quantitative high-throughput screening tests each substance at several concentrations.

Assay [3] in a line: qHTS assay to identify small molecule agonists of the estrogen receptor beta (ER-beta) signaling pathway - cell viability counter screen (AID 1259380; active = well fitted curve in the direction sought with a large enough effect in the repeat runs; an effect the other way counts as inactive or inconclusive; note: nearly all actives have a fitted effect of over 30% in size; note: potency is the fitted concentration of half-maximal effect). In a few lines:
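ER-beta-UAS-bla HEK293T cells in medium with 2% charcoal-stripped FBS, pre-incubated 6 hr, then treated 16 hr at 37C. Cytotoxicity read in the same wells by CellTiter-Glo luminescence after 30 min at room temperature.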

Assay [4] addresses Estrogen receptor (Homo sapiens) (UniProt P03372). Put plainly: qHTS assay to identify small molecule agonists of the estrogen receptor alpha (ER-alpha) signaling pathway in the presence of an antagonist (AID 1259383). Note: top concentration of the series differs between compounds; nearly all actives have a fitted effect of over 15% in size. The gist of the method:
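VM7Luc4E2 cells express endogenous full-length ER-alpha with an ERE-luciferase reporter and were hormone-deprived for 5 days. Compounds at 15 concentrations were added with 10.0nM ICI-182,780 for 22hr at 37C. Luminescence was read with ONE-Glo.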

Assay [5] can be described thus: qHTS assay to identify small molecule agonists or antagonists of the thyroid stimulating hormone receptor (TSHR) signaling pathway - wild type cell line counter screen (AID 1259384). The gist of the method: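 Wild-type HEK293 cells were plated 18 h at 37 C/5% CO2, pin-dosed with compound plus Ro20-1724 medium, held 30 min at room temperature, then given cAMP-d2 and anti-cAMP-cryptate; fluorescence was read after 1 h. Fifteen concentrations, triplicate.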

The target in assay [6] is Thyrotropin receptor (Homo sapiens) (UniProt P16473). Put plainly: qHTS assay to identify small molecule antagonists of the thyroid stimulating hormone receptor (TSHR) signaling pathway (AID 1259385). Note: nearly all actives have a fitted effect of over 20% in size. Note: potency is the fitted concentration of half-maximal effect. The gist of the method: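 TSHR-HEK293 cells were plated and held 18 h at 37C/5% CO2, then given compound plus Ro20-1724 and stimulated with TSH at 1.5 ng/mL final. After 30 min at room temperature, cAMP was detected with cAMP-d2/anti-cAMP-cryptate (1 h) by fluorescence.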

Assay [7] is described as follows: qHTS assay to identify small molecule antagonists of the estrogen receptor beta (ER-beta) signaling pathway - cell viability counter screen (AID 1259382; active = well fitted curve in the direction sought with a large enough effect in the repeat runs; an effect the other way counts as inactive or inconclusive; note: nearly all actives have a fitted effect of over 55% in size; note: potency is the fitted concentration of half-maximal effect; for activity change, negative = cytotoxicity: series mostly up to about 92 µM). In a few lines: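 ER-beta-UAS-bla HEK293T cells in 2% charcoal-stripped FBS medium, treated with compound plus 1 nM 17-beta-estradiol for 16 h at 37C. Viability read by CellTiter-Glo luminescence after 30 min at room temperature in the same wells.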

The target of assay [8] is Estrogen receptor beta (Homo sapiens) (UniProt Q92731). Put plainly: qHTS assay to identify small molecule antagonists of the estrogen receptor beta (ER-beta) signaling pathway (AID 1259378; active = well fitted inhibition curve with a large enough effect in the signal ratio in the repeat runs, not every such curve was filed as active; the % refers to the signal ratio; note: potency is the fitted concentration of half-maximal effect). In a few lines:
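ER-beta-UAS-bla HEK293T (GripTite) cells in 2% charcoal-stripped FBS medium were preincubated 6 hr at 37C, dosed with compound, then stimulated with 1 nM E2 (final) for 16 hr; beta-lactamase reporter read by B/G FRET fluorescence after 2 hr substrate loading.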

Assay [9] deals with Androgen receptor (Homo sapiens) (UniProt P10275). Briefly: qHTS assay to identify small molecule agonists of the androgen receptor (AR) signaling pathway in the presence of an antagonist (AID 1259381). Note: nearly all actives have a fitted effect of over 15% in size. The gist of the method:
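MDA-kb2 cells carrying MMTV-luciferase (AR/GR responsive), 3,000 cells/well, co-treated with 3.0 uM nilutamide final. Compounds at 15 concentrations, 16 hr at 37C without CO2. Luciferase luminescence read after 30 min with ONE-Glo.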

Assay [10] addresses Estrogen receptor beta (Homo sapiens) (UniProt Q92731). Briefly: qHTS assay to identify small molecule agonists of the estrogen receptor beta (ER-beta) signaling pathway (AID 1259377; active = well fitted activation curve with a large enough effect in the signal ratio in the repeat runs, not every such curve was filed as active; the % refers to the signal ratio). In a few lines: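 In HEK293T cells bearing a UAS-beta-lactamase reporter under ER-beta control, DMSO-delivered compounds were incubated for 16 hr at 37C. Activity was detected as fluorescence 2 hours after LiveBLAzer B/G FRET substrate addition.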

Consider 14 compounds from PubChem BioAssay (Tox21).

Values without a mark were called inactive. Records with an inconclusive call do not appear. Activity calls are given as the source filed them. Unless noted, calls come from the whole dose curve.
% is set by controls: 0 for no effect and ±100 for the full control effect.

Chain of Androgen receptor (Homo sapiens) (P10275 whole entry, looked up): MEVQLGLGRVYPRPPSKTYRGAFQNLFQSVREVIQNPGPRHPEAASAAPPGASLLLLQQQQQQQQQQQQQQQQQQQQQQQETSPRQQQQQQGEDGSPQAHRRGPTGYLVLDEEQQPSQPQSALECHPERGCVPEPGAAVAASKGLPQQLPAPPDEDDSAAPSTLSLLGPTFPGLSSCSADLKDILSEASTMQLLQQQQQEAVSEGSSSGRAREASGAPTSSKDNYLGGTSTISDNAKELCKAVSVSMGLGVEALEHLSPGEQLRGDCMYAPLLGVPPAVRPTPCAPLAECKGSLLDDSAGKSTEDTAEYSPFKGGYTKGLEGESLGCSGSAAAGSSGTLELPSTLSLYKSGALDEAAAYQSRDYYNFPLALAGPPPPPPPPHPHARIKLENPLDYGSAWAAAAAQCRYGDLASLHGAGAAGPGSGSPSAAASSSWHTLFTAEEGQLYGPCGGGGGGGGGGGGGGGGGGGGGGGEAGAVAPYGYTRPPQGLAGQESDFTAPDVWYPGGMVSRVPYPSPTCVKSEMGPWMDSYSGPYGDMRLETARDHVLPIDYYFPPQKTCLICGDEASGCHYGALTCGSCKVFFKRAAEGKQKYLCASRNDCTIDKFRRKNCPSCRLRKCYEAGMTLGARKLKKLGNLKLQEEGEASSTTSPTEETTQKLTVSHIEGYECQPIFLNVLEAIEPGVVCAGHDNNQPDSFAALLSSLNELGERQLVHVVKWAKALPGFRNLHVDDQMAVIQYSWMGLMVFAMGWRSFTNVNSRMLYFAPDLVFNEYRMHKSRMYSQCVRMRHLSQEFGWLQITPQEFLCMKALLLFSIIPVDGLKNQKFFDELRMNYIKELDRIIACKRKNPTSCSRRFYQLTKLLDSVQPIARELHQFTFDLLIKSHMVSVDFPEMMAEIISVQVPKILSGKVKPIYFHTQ
Chain of Estrogen receptor (Homo sapiens) (P03372 whole entry, looked up): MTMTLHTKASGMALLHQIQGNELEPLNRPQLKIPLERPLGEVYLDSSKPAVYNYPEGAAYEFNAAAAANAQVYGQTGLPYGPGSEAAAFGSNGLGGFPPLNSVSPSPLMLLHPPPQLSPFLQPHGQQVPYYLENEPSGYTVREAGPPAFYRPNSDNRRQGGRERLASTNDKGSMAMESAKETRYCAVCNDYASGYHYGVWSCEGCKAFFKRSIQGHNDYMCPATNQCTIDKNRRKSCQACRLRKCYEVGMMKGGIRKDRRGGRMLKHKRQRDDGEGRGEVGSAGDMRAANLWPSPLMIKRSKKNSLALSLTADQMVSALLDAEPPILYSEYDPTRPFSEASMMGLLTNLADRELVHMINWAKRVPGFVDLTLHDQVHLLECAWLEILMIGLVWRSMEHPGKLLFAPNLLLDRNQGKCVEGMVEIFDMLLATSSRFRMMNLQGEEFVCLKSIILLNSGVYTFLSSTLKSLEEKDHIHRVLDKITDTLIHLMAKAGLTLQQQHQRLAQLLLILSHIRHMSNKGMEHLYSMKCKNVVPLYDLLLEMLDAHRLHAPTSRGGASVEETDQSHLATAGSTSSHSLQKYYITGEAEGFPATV
Chain of Thyrotropin receptor (Homo sapiens) (P16473 whole entry, looked up): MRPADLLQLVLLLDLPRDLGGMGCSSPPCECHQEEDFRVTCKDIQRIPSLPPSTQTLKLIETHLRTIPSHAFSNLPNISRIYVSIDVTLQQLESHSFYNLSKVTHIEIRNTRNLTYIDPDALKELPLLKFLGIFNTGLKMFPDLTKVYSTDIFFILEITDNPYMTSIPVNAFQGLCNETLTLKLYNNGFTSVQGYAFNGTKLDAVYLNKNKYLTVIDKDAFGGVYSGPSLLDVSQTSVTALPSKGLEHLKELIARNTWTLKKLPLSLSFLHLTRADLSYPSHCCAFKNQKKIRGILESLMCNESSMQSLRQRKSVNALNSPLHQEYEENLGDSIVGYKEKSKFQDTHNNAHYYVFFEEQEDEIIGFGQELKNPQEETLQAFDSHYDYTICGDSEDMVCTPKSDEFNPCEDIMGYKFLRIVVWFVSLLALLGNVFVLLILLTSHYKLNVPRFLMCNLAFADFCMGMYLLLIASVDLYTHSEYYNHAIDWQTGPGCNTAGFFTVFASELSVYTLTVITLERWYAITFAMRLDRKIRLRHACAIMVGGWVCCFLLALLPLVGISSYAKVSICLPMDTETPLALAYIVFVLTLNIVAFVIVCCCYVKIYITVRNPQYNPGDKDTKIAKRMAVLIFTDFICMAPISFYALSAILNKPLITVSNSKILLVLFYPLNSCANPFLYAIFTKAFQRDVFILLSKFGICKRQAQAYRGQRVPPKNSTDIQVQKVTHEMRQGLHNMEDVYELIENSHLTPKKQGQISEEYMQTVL
Chain of Estrogen receptor beta (Homo sapiens) (Q92731 whole entry, looked up): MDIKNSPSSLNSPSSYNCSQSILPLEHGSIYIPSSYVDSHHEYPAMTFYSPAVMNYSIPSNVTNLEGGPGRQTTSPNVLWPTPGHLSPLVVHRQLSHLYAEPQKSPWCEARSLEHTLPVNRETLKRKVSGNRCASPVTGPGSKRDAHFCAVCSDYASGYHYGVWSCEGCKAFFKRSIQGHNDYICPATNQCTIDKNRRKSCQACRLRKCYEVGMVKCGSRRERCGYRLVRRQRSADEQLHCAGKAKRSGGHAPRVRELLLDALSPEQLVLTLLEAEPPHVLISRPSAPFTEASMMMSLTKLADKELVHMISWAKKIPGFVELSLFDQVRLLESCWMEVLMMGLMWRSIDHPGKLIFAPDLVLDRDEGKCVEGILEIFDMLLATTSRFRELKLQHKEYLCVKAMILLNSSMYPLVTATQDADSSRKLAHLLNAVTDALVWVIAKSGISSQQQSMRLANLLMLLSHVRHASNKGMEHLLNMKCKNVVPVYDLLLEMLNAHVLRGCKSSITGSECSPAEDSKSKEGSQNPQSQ

As for `C=CC(C)(CCC=C(C)C)OC=O` (centres undefined), the Potency result in [1], in assay [2], in assay [3], in [4] and in assay [6] was “inactive” each time. The compound was called inactive in assay [5].

Regarding `CCC(C)[O-].CCC(C)[O-].CCOC(=O)/C=C(/C)[O-].[Al+3]`, the Potency result in assay [1], in [2], in assay [3], in assay [7] and in assay [6] was “inactive” each time. Moreover, the call in assay [5] was inactive.

In the case of `CCCCC(CC)CN1CN(CC(CC)CCCC)CC(C)(N)C1` (centres undefined), the Potency entry in assay [1], in [8], in assay [7] and in assay [4] was “inactive” throughout. Besides, the Potency in [2] and in assay [6] was 21.1 µM (active) in each case. Moreover, the outcome in assay [9] and in assay [5] was inactive.

As to `O=C1c2ccccc2C(=O)N1SC1CCCCC1`, the results for the Potency in assay [1] and in [3] were 15.3 µM (active) and 54.5 µM (active), respectively. In addition, the Potency result in [8], in assay [2], in [4] and in assay [6] was “inactive” throughout. Moreover, in [5], the outcome was inactive.

Turning to `O=c1oc2cc(O)ccc2c2oc3cc(O)ccc3c12`, the Potency was 13.1 µM (active) in assay [1] and 37 µM (active) in assay [3]. Also, the Potency entry in assay [2] and in assay [7] was “inactive” in each case.

For `CCCCCCCCCCCCOCCOCCOCCOCCOCCOCCOCCOCCOCCO`, the Potency in assay [1] is 7.5 µM (active); in [8] it was 8.41 µM (active); in assay [7], 29.8 µM (active). Moreover, the Potency entry in [4] and in assay [6] was “inactive” in each case. Besides, the call in assay [5] was inactive.

`OC1CCCc2ccccc21` (centres undefined): the Potency result in [1], in assay [2], in assay [3], in assay [7], in [4] and in assay [6] was “inactive” each time. In addition, in assay [5], the compound was called inactive.

Turning to `Cc1cc(C(C)(C)C)cc(C)c1CC1=NCCN1`, the Potency entry in [1], in assay [2], in assay [3], in assay [7] and in [6] was “inactive” each time. In addition, the outcome in assay [5] was inactive.

On to `CCCCCC(C)OC(=O)COc1ccc(Cl)c2cccnc12` (centres undefined), for which the Potency in assay [1] was 54.5 µM (active). Besides, the Potency entry in assay [7] and in assay [6] was “inactive” throughout. In assay [5], the call was inactive.

With `Cc1c(N)cccc1C(F)(F)F`, the Potency entry in [1], in assay [2], in assay [7] and in [6] was “inactive” in each case. Moreover, the outcome in assay [9] and in [5] was inactive.

Consider `O=C(O)c1cc(N=Nc2ccc([N+](=O)[O-])cc2)ccc1O`, for which the Potency result in [1], in assay [4] and in [6] was “inactive” each time. The Potency in [2] is 60 µM (active). Also, the compound was classed as inactive in [5].

On to `CN1CCCCC1CCN1c2ccccc2Sc2ccc(S(C)=O)cc21` (centres undefined), for which, in assay [1], the Potency was 2.66 µM (active). For the same compound, the outcome in [5] was inactive.

Consider `CC(C)Cn1cnc2c(N)nc3ccccc3c21`, for which the activation was 4.64% [at 19 µM] in [10], -5.94% [at 19 µM] in [9] and -0.124% [at 19 µM] in assay [4]. Also, the activity, negative = inhibition in assay [8] was 5.3% [at 19 µM]. For the same compound, the activity change, negative = cytotoxicity in [2] was -7.59% [at 19 µM]; in assay [3], 0.961% [at 19 µM]. In assay [5], the cAMP activity change was -0.409% [at 18.9 µM]. In addition, the activity change, negative = inhibition in [6] is 2.37% [at 19 µM].

As for `CCCCCCC1CCCC(=O)O1` (centres undefined), the Potency entry in [1], in [2] and in [6] was “inactive” in each case. Also, the compound was classed as inactive in [5].
